Results as given in PubChem BioAssay (EPA / NIEHS).
Calls of active or inactive are those of the source. The calls were made as follows: active = hit-call score of the fitted dose curve at least 0.9, where 1 is the maximum; inactive = score below 0.9.

Test: ATG_FoxO_CIS: Attagene CIS-FACTORIAL HepG2 Assay for human Forkhead box O (FoxO) (AID 2282943)
Conditions: HepG2 Attagene cis-reporter, FoxO element, mRNA; actives raise or lower the signal
Experimental: ATG_CIS is a cell-based, multiplexed-readout assay that uses HepG2, a human liver cell line, with measurements taken at 24 hours after chemical dosing in a 24-well plate.ATG_FoxO_CIS is one of 52 assay component(s) measured or calculated from the ATG_CIS assay. It is designed to make measurements of mRNA induction, a form of inducible reporter, as detected with fluorescence intensity signals by Reverse transcription polymerase chain reaction (RT-PCR) and Capillary electrophoresis technology.Data from the assay component ATG_FoxO_CIS was analyzed into 1 assay endpoint. This assay endpoint, ATG_FoxO_CIS, was analyzed with bidirectional fitting relative to DMSO as the negative control and baseline of activity. Using a type of inducible reporter, measures of mRNA for gain or loss-of-signal activity can be used to understand the reporter gene at the transcription factor-level as they relate to the gene FOXO1 and FOXO3. Furthermore, this assay endpoint can be referred to as a primary readout, because this assay has produced multiple assay endpoints where this one serves a reporter gene function. To generalize the intended target to other relatable targets, this assay endpoint is annotated to the dna binding intended target family, where the subfamily is forkhead box protein.
Human liver HepG2 cells are transiently transfected with multiple reporter transcription units (MRTUs) in 6-well plates using FuGene 6 reagent (Roche; 3 ml FuGene/1 mg DNA). The MRTU constructs are regulated by a cis-regulating element (promoter). […] A major difference between the CIS and TRANS system is that in CIS activities of endogenous TFs are measured, whereas the TRANS assay evaluates changes in activities of exogenous, chimeric NR-Gal4 proteins. […] At the end of 24 hour incubation, total RNA was isolated using TriZol reagent (Invitrogen). The isolated RNA is then reverse-transcribed using oligo(dT) primer and Mo-MLV reverse transcriptase (Invitrogen) with DNAse I (Ambion) treatment for 30 min. The one-tenth of the produced cDNA was amplified by PCR using Taq DNA polymerase (Invitrogen) and two reporter sequence-specific primers. The PCR products were fluorescently labeled by primer extension with 6-arboxyfluorescein (6-FAM) 5'-labeled reporter sequence-specific primer (2 min at 95 C, 20 s at 68 C and 10 min at 72 C) and these products were digested with 5U of HpaI (New England Biolabs) for 2h at 37 C. The fragments were purified using Qiaquick PCR columns (Qiagen), analyzed on an ABI 3130xL genetic analyzer (Applied Biosystems) with peak positions identified by using a set of X-rhodamine (ROX)-labeled MapMarker1000 molecular weight standards (BioVentures). The raw capillary electrophoresis data was processed using Attagraph software (Attagene).

| Structure (SMILES) | outcome |
| --- | --- |
| C1CCC(SSC2CCCCC2)CC1 | inactive |
| C=CCc1ccc(O)c(OC)c1 | inactive |
| CCCCCC(=O)O | inactive |
| Cc1cccc(C)c1O | inactive |
| NS(=O)(=O)c1cc2c(cc1Cl)NCNS2(=O)=O | inactive |
| CCCCCCCCCCCCCCCCCC(=O)O | inactive |
| O=C(O)CCCCC(=O)O | inactive |
| CN1CCCC1=O | inactive |
| CC(=O)C(C)=CC1C(C)=CCCC1(C)C (stereo not given) | inactive |
| C[C@]12C=CC(=O)C=C1CC[C@@H]1[C@@H]2C(=O)C[C@@]2(C)[C@H]1CC[C@]2(O)C(=O)CO | inactive |
| Nc1ccccc1N | inactive |
| CC(=O)OC/C=C(\C)CCC=C(C)C | inactive |
| Cc1cc(NC(=O)C(=O)O)cc(C)c1Oc1ccc(O)c2c1CCC2 | inactive |
| CCCc1cc(=O)[nH]c(=S)[nH]1 | inactive |
| Cc1ccc(Cl)cc1 | inactive |
| CCNc1cccc(C)c1 | inactive |
| COc1ccc2c(c1)c(CC(=O)O)c(C)n2C(=O)c1ccc(Cl)cc1 | inactive |
| CC(=O)Oc1ccccc1C(=O)O | inactive |
| CCCCCCCCCCCCCCCC | inactive |
| CN1CCN(Cc2cc(-c3ccc4[nH]c(=O)oc4c3)co2)[C@@H](c2ccc(F)cc2)C1 | inactive |

| Structure (SMILES) | outcome |
| --- | --- |
| CCc1c(C(=O)NN2CCCCC2)nn(-c2ccc(Cl)cc2Cl)c1-c1ccc(Br)cc1 | inactive |
| COCCOC[C@H](CC1(C(=O)NC2CCC(C(=O)O)CC2)CCCC1)C(=O)Oc1ccc2c(c1)CCC2 (stereo not given in full) | inactive |
| CCOC(=O)C(C)(C)Oc1ccc(Cl)cc1 | inactive |
| O=C(OCCCCCOC(=O)c1ccccc1)c1ccccc1 | inactive |
| CCCCOC(=O)CCCCCCCCC(=O)OCCCC | inactive |
| O=[N+]([O-])C(CO)(CO)CO | inactive |
| Clc1cc(Cl)c(Cl)cc1Cl | inactive |
| CCOC(=O)CCC(=O)OCC | inactive |
| Cc1nc(C)nc(N2C[C@@H](C)N(c3ccnc([C@@H](C)O)n3)[C@@H](C)C2)n1 | inactive |
| CC=Cc1ccc(O)c(OC)c1 | inactive |
| COc1ccc(S(=O)(=O)N2C(=O)[C@@](c3ccccc3OC)(N3C[C@H](O)C[C@H]3C(=O)N(C)C)c3cc(Cl)ccc32)c(OC)c1 | inactive |
| CCCCC(CC)COC(=O)CC(C(=O)OCC(CC)CCCC)S(=O)(=O)O (stereo not given) | inactive |
| CNC(=O)[C@H]1O[C@@H](n2cnc3c(NCc4cc(Cl)ccc4OCc4cc(C)no4)ncnc32)[C@H](O)[C@@H]1N | inactive |
| Nc1ccc2c(c1)C(=O)c1ccccc1C2=O | inactive |
| O=C(O)Cc1ccccc1Nc1c(Cl)cccc1Cl | inactive |
| C[Si]1(C)O[Si](C)(C)O[Si](C)(C)O[Si](C)(C)O1 | inactive |
| CN[C@H]1CC[C@@H](c2ccc(Cl)c(Cl)c2)c2ccc(S(N)(=O)=O)cc21 | inactive |
| CC1(C)NC(=O)NC1=O | inactive |
| O=c1[nH]cc(F)c(=O)[nH]1 | inactive |
| Cc1cc(=O)[nH]c(=S)[nH]1 | inactive |
